PubChem BioAssay (Tox21)
Inconclusive results are not listed. Calls of active or inactive are those of the source. Unless noted, calls come from the whole dose curve; as a rule, active = well fitted curve in the direction sought with a large enough effect in the repeat runs; inconclusive = weak or mixed curves; inactive = no such curve, though single readings can be large; an effect the other way counts as inactive or inconclusive.

Key:
[1] = qHTS assay to identify small molecule antagonists of the glucocorticoid receptor (GR) signaling pathway - cell viability counter screen (AID 720693); note: nearly all actives have a fitted effect of over 55% in size
[2] = qHTS assay to identify small molecule antagonists of the androgen receptor (AR) signaling pathway using the MDA cell line - cell viability counter screen (AID 743041; note: nearly all actives have a fitted effect of over 45% in size)
Method in brief: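 Compound exposure lasted 16 h at 37C in MDA-kb2 AR-luc cells stimulated with R1881. Protease-based CellTiter-Fluor reagent was applied for the final 30 min and fluorescence measured.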

[3] = qHTS assay to identify small molecule antagonists of the thyroid receptor (TR) signaling pathway - cell viability counter screen (AID 743064); note: nearly all actives have a fitted effect of over 50% in size
Method in brief: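 In rat pituitary GH3.TRE-Luc reporter cells co-exposed to compound and 1 nM T3 for 23.5 h, cytotoxicity was assessed with CellTiter-Fluor in the same wells, read by fluorescence.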

[4] = qHTS assay to identify small molecule antagonists of the thyroid receptor (TR) signaling pathway (AID 743065); note: series mostly up to about 70 µM; nearly all actives have a fitted effect of over 55% in size
Method in brief: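 GH3.TRE-Luc rat pituitary cells (two TREs driving luciferase) were dosed with compound, then stimulated with 1 nM T3 (final) for 23.5 h at 37 C. ONE-Glo luminescence was the read-out, with CellTiter-Fluor fluorescence as the cytotoxicity counter-screen.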

[5] = test system: thyroid hormone receptor (rat, GH3 cells); experiment: qHTS assay to identify small molecule agonists of the thyroid receptor (TR) signaling pathway (AID 743066; calls by dose curve)
[6] = biological target: Estrogen receptor (Homo sapiens) (UniProt P03372); experiment: qHTS assay to identify small molecule antagonists of the estrogen receptor alpha (ER-alpha) signaling pathway (AID 743069; active = well fitted curve in the direction sought with a large enough effect in the signal ratio in the repeat runs, not every such curve was filed as active; the % refers to the signal ratio)
Method in brief: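 In this cell-based reporter format, GripTite HEK293 cells harbouring ER-alpha-UAS-bla were grown overnight with 2% charcoal-stripped FBS, dosed with DMSO-dissolved compounds, then challenged with 17beta-estradiol. After 18 hr at 37C, beta-lactamase activity was detected by FRET fluorescence.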

[7] = qHTS assay to identify small molecule antagonists of the estrogen receptor alpha (ER-alpha) signaling pathway - cell viability counter screen (AID 743074; calls by dose curve; note: nearly all actives have a fitted effect of over 45% in size)
[8] = biological target: Estrogen receptor (Homo sapiens) (UniProt P03372); experiment: qHTS assay to identify small molecule agonists of the estrogen receptor alpha (ER-alpha) signaling pathway (AID 743075; calls by dose curve)
[9] = biological target: Estrogen receptor (Homo sapiens) (UniProt P03372); experiment: qHTS assay to identify small molecule agonists of the estrogen receptor alpha (ER-alpha) signaling pathway using the BG1 cell line (AID 743079); note: nearly all actives have a fitted effect of over 20% in size; note: potency is the fitted concentration of half-maximal effect
[10] = qHTS assay to identify small molecule antagonists of the estrogen receptor alpha (ER-alpha) signaling pathway using the BG1 cell line (AID 743080; calls by dose curve;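 note: BG1 cells stimulated with 17beta-estradiol alongside compound; series mostly up to about 70 µM; nearly all actives have a fitted effect of over 25% in size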)
Method in brief: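 Readout is ONE-Glo luminescence, taken 30 min at room temperature after reagent addition, preceded by a CellTiter-Fluor viability read; BG1-Luc-4E2 cells had received compound and 17beta-estradiol for 21.5 h at 37 C.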

[11] = qHTS assay to identify small molecule antagonists of the estrogen receptor alpha (ER-alpha) signaling pathway using the BG1 cell line - cell viability counter screen (AID 743081);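 note: compound given together with 17beta-estradiol as the ER stimulus; series mostly up to about 70 µM; nearly all actives have a fitted effect of over 45% in size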
Aromatase (Homo sapiens) = Aromatase (Homo sapiens) (UniProt P11511); experiment: qHTS assay to identify aromatase inhibitors (AID 743083); note: series mostly up to about 70 µM; nearly all actives have a fitted effect of over 55% in size
[12] = qHTS assay for identifying genotoxic compounds that show differential cytotoxicity against isogenic chicken DT40 cell lines with known DNA damage response pathways - wild type cell line (AID 743012); note: nearly all actives have a fitted effect of over 60% in size
Method in brief: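 Cytotoxicity in repair-proficient parental chicken DT40 cells serves as the comparator for Rad54/Ku70- and Rev3-deficient lines. Cells were exposed to compounds for 40 h at 37 C/5% CO2, and ATP-based luminescence (CellTiter-Glo) measured viability.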

[13] = qHTS assay for identifying genotoxic compounds that show differential cytotoxicity against isogenic chicken DT40 cell lines with known DNA damage response pathways - Rev3 mutant cell line (AID 743014); note: nearly all actives have a fitted effect of over 55% in size
[14] = qHTS assay for identifying genotoxic compounds that show differential cytotoxicity against isogenic chicken DT40 cell lines with known DNA damage response pathways - Rad54/Ku70 mutant cell line (AID 743015); note: nearly all actives have a fitted effect of over 60% in size; note: potency is the fitted concentration of half-maximal effect
[15] = qHTS assay to identify small molecule antagonists of the androgen receptor (AR) signaling pathway - cell viability counter screen (AID 743033; note: nearly all actives have a fitted effect of over 45% in size)
[16] = biological target: Androgen receptor (Homo sapiens) (UniProt P10275); experiment: qHTS assay to identify small molecule agonists of the androgen receptor (AR) signaling pathway (AID 743036; active = well fitted activation curve with a large enough effect in the signal ratio in the repeat runs, with a control signal flat, not every such curve was filed as active; the % refers to the signal ratio)
Method in brief: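 Cell-based FRET reporter assay: HEK293 line with a UAS-beta-lactamase construct, compounds added in DMSO, 16 h exposure at 37C, then 2 h substrate step at room temperature and fluorescence intensity read.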

[17] = biological target: Androgen receptor (Homo sapiens) (UniProt P10275); experiment: qHTS assay to identify small molecule agonists of the androgen receptor (AR) signaling pathway using the MDA cell line (AID 743040; note: nearly all actives have a fitted effect of over 20% in size)
Method in brief: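 Testing was done with the MDA-kb2 AR-luc line, a human breast carcinoma stably transfected with MMTV-luciferase containing AR and GR response elements. Cells were exposed 16 h at 37C before ONE-Glo luminescence detection.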

[18] = biological target: Androgen receptor (Homo sapiens) (UniProt P10275); experiment: qHTS assay to identify small molecule antagonists of the androgen receptor (AR) signaling pathway using the MDA cell line (AID 743042; note: nearly all actives have a fitted effect of over 55% in size)
Method in brief: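 MDA-kb2 breast carcinoma cells carrying MMTV-luciferase (AR/GR responsive) were co-treated with compounds and the agonist R1881 for 16 h at 37C. Inhibition read as ONE-Glo luminescence; CellTiter-Fluor fluorescence measured in parallel for cytotoxicity.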

Measured: Potency

Sequence of Androgen receptor (Homo sapiens) (P10275 whole entry, looked up): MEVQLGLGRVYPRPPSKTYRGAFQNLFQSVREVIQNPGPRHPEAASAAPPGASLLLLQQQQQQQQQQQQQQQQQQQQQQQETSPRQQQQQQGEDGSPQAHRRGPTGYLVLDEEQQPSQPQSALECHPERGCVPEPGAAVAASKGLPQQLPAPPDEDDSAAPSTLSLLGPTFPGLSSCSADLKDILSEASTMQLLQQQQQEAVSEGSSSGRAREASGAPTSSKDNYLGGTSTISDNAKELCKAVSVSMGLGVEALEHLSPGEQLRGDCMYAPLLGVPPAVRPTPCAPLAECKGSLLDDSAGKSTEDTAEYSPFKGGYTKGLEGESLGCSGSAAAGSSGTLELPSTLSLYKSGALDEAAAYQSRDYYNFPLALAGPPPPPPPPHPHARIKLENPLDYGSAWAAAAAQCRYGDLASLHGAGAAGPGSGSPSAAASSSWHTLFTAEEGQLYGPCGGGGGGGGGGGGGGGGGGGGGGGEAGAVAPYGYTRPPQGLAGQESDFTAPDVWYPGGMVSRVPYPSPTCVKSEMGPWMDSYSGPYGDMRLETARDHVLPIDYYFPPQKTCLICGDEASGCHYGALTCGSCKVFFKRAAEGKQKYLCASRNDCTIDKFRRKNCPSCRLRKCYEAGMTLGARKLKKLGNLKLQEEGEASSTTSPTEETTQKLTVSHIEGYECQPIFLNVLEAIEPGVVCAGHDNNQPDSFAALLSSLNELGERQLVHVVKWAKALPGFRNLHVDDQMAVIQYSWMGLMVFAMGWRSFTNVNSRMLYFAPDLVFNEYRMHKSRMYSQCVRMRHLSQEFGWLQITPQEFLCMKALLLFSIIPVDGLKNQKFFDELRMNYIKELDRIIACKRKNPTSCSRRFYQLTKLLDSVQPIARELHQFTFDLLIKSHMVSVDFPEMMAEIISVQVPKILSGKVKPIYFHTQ
Sequence of Estrogen receptor (Homo sapiens) (P03372 whole entry, looked up): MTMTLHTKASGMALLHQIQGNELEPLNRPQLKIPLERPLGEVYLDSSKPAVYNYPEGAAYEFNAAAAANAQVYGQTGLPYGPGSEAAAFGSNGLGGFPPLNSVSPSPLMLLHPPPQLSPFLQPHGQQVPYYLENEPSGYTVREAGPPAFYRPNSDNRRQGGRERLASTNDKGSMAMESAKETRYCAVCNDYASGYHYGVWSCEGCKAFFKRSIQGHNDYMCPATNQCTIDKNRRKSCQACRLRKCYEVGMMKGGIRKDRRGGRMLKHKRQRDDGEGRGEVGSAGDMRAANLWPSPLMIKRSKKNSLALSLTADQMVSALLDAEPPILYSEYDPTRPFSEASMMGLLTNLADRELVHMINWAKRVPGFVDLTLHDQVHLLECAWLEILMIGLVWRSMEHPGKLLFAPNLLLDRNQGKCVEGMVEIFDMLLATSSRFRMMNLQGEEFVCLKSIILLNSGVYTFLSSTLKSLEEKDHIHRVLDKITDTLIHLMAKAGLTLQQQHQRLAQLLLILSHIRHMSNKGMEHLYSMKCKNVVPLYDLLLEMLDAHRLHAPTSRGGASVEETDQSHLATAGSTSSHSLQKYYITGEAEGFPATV
Sequence of Aromatase (Homo sapiens) (P11511 whole entry, looked up): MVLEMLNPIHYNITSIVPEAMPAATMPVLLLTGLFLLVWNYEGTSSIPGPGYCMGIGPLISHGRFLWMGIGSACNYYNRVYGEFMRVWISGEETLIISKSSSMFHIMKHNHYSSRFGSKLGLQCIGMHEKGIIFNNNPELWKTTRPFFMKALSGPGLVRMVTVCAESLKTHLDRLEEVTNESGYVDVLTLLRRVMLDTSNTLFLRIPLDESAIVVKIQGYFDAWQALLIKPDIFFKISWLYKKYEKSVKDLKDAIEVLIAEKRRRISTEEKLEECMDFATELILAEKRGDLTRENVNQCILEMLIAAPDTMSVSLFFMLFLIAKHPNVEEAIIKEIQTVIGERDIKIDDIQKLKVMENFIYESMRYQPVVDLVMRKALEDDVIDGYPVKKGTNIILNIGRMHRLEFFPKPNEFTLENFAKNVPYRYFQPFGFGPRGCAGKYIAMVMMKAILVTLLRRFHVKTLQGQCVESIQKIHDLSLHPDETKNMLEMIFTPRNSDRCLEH

Cc1cccc(C)c1OCC(C)N (configuration not stated)
not listed: [12] | [13] | [14] | [15] | [16] | [17] | [18]
inactive: all other assays above

C[C@H](N)[C@H](O)c1cccc(O)c1
not listed: [1] | [4] | [5] | [16] | [17] | [18]
inactive: all other assays above

CC(CO)c1ccccc1 (configuration not stated)
not listed: [1] | [9]
inactive: all other assays above

O=C(/N=N/C(=O)OCc1ccccc1)OCc1ccccc1
active: [14] 61.1 µM
inactive: [1] | [15] | [2] | [3] | [4] | [5] | [6] | [8] | [11] | Aromatase (Homo sapiens)

CC(=O)c1ccc2c(c1)Cc1ccccc1-2
active: [9] 24.4 µM
not listed: [3] | [8] | [10] | [12] | [16] | [17] | [18]
inactive: all other assays above

Cc1ccsc1/C=C/C1=NCCCN1C
not listed: [1] | [16] | [17] | [18]
inactive: all other assays above

COC(=O)[C@@H]1[C@H]2C[C@H]3c4[nH]c5ccccc5c4CCN3C[C@@H]2CC[C@@H]1O
not listed: [4] | [12] | [13] | [14] | [16] | [17] | [18]
inactive: all other assays above
